Test results taken from PubChem BioAssay AID488857 (Sanford-Burnham Center for Chemical Genomics, 2010).
The whole screen tested about 1,400 compounds, of which about 560 (40%) were called active.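 The calls were made as follows: active = mean inhibition over duplicate tests at 10 µM above 50%; inactive = the rest.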 The set was probably picked from earlier hits. Some of the results follow.

Assay: ASC/caspase-1 reporter retest in S. cerevisiae at one dose, specificity check for NALP1 project (AID 488857)
Conditions: S. cerevisiae ASC/Caspase-1, beta-galactosidase luminescence, 24 h; at 10 µM; active compounds read high
With COc1cc(/C=C(/C)[N+](=O)[O-])ccc1OCc1ccccc1Cl the inhibition was 80.2% (active).
With CC(Cc1ccccc1Sc1ccccc1)N(C)C (centres undefined) the inhibition was 42.8% (inactive).
In the case of O=C(c1ccccc1)C(CN1CCCC1)c1ccccc1 (centres undefined), the inhibition is reported as 25.8% (inactive).
For Clc1ccc2nc3c(c(-c4ccccc4)c2c1)CNCC3, the inhibition was 57% (active).
In the case of CC(C)NS(=O)(=O)c1ccc(OCC(=O)N2CCN(C)CC2)cc1, the inhibition is reported as 17.6% (inactive).
In the case of Nc1c2c(nc3sc4c(c13)CCCC4)CCCCC2, the inhibition is reported as 58.4% (active).
With Nc1cc(Cl)c2nonc2c1[N+](=O)[O-] the inhibition was 57.1% (active).
For CCCCCn1c(=O)c(C(=O)Nc2nc3ccccc3[nH]2)c(O)c2ccccc21, the inhibition was 36.8% (inactive).
With CC(C)CCn1c(=O)c(C(=O)NCc2ccco2)c(O)c2ccccc21 the inhibition was 44.8% (inactive).
With COCCNCCOc1ccc(C(C)(C)c2ccccc2)cc1 the inhibition was 52.3% (active).
In the case of Cc1ccc(S(=O)(=O)NC(CC(=O)N2CCC3(CC2)OCCO3)c2ccco2)cc1 (centres undefined), the inhibition is reported as 31.6% (inactive).
For CC1CCCC(C)N1/N=C/c1c[nH]c2ccc(Br)cc12 (centres undefined), the inhibition was 45.3% (inactive).
For C[C@H]1C[C@@H](C)C(=O)[C@@H]([C@H](O)CC2CC(=O)NC(=O)C2)C1, the inhibition was 98.8% (active).
In the case of c1ccc2sc(NC3=NCCN3)nc2c1, the inhibition is reported as 100% (active).
In the case of CN1/C(=C\C=C\C2=[N+](C)c3ccc4ccccc4c3C2(C)C)C(C)(C)c2ccccc21, the inhibition is reported as 99.7% (active).
With Nc1c2c(nc3sc4c(c13)CCCCC4)CCCC2 the inhibition was 91.1% (active).
For CC1(C)C[C@H]2C=C(C=O)[C@]3(C=O)C[C@]3(C)[C@H]2C1, the inhibition was 81.3% (active).
With CCCCN(Cc1ccccc1)C1CCN(CCc2ccccc2)CC1 the inhibition was 52.6% (active).
For Cc1cccc(N2C(=O)NC(=O)/C(=C/c3ccc([N+](=O)[O-])o3)C2=O)c1, the inhibition was 45% (inactive).
For Nc1ccc(C2(c3ccc(N)cc3)CN3CCC2CC3)cc1, the inhibition was 35% (inactive).
In the case of CN1C2CCC1/C(=C/c1ccccn1)C(=O)/C2=C\c1ccccn1, the inhibition is reported as 96.9% (active).
With CCOc1cc(CNCCc2c[nH]c3ccccc23)cc(Cl)c1OCC the inhibition was 43.5% (inactive).
With Cc1cc2ccccn2c1C(C[N+](=O)[O-])c1c(F)cccc1Cl (centres undefined) the inhibition was 52.8% (active).
With CC(Cc1ccccc1)NC(=O)/C=C/c1ccc(Cl)cc1 (centres undefined) the inhibition was 71.7% (active).
For Cc1ccc(C)c(NC(=S)NCCc2cnc[nH]2)c1, the inhibition was 42.5% (inactive).
In the case of Cc1ccc(Cn2cc(C=O)c(-c3ccc(C)cc3)n2)cc1, the inhibition is reported as 67.5% (active).
In the case of Cc1ccc(/C=C2\C(=O)NC(=O)N(CC3CCCO3)C2=O)s1 (centres undefined), the inhibition is reported as 46.5% (inactive).
For Cc1ccc(-c2nc(N3CCOCC3)s[n+]2-c2ccccc2)cc1, the inhibition was 61.9% (active).
For CCOCCN1CCN(c2nnc3n2-c2ccc(Cl)cc2C(c2ccccc2Cl)=NC3)CC1, the inhibition was 30.9% (inactive).
With CN[C@H]1C[C@H]2O[C@@](C)([C@H]1OC)n1c3ccccc3c3c4c(c5c6ccccc6n2c5c31)C(=O)NC4 the inhibition was 99.2% (active).
In the case of O=C1/C(=C/c2cc3c(cc2Cl)OCO3)N2CCC1CC2, the inhibition is reported as 55% (active).
In the case of N#CCCn1cc(C(=O)NCc2ccccc2)c(-c2ccccc2)n1, the inhibition is reported as 39.2% (inactive).
In the case of COc1cc2c(cc1OC)CN(c1ccc([N+](=O)[O-])c(C(F)(F)F)c1)CC2, the inhibition is reported as 69% (active).
For CSc1ncc(Cl)c(C(=O)O)n1 (tested in a mixture with another compound), the inhibition was 35.1% (inactive).
With O=C1/C(=C/c2cccc([N+](=O)[O-])c2)N2CCC1CC2 the inhibition was 51.1% (active).
With O=C(c1cc2c(s1)-c1ccccc1OC2)N1CCC2(CC1)OCCO2 the inhibition was 53.8% (active).
For CNC(=O)Oc1ccc2ncccc2c1, the inhibition was 42.4% (inactive).
For CN1CCN(c2ccc(N)c(N3CCN(C)CC3)c2)CC1, the inhibition was 31.1% (inactive).
With Fc1ccc(C(OCCN2CCCC2)c2ccc(Br)cc2)cc1 (centres undefined) the inhibition was 53.5% (active).
